Hits are enriched below; roughly 3.5% of the tested compounds scored in any of these assays.
GPR151 ag: activators of human GPR151, primary screen, cell-based, PathHunter beta-arrestin, luminescence; PathHunter beta-arrestin GPR151 cells; actives 1% (n = 650,000); G-protein coupled receptor 151 (Homo sapiens), Q8TDV0; activation, % at 11.2 µM; AID 1508602, 2020; in the data active means activation above about 4.9%
FBW7 act: FBW7 E3 ligase activators, primary screen, biochemical, AlphaScreen, human | F-box/WD repeat-containing protein 7 (Homo sapiens), Q969H0 | AlphaScreen FBW7–phospho-cyclin E peptide binding, activator screen | normalized activity (activation), % at 26.1 µM | actives 0.13% (n = 650,000); in the data active means normalized activity above about 1.9%;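 further: purified mutant Fbw7 with reduced substrate affinity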
TEAD-YAP block: TEAD-YAP interaction inhibition, primary screen, TEAD-YAP interaction inhibitor project, luminescence, HEK-TIYL cells | TEAD-Gal4/YAP UAS-luciferase luminescence | inhibition, % at 9.12 µM | actives 1.4% (n = 640,000) | AID 1259422, 2018; in the data active means inhibition above about 32%
MITF primary: MITF inhibitors, primary screen, biochemical, AlphaScreen, human; AID 1259374, 2018; actives 0.91% (n = 650,000); Microphthalmia-associated transcription factor (Homo sapiens), O75030; inhibition, % at 2.6 µM; AlphaScreen MITF homodimerization, bead proximity signal; in the data active means inhibition above about 50%
GPR151 confirm: GPR151 activators, triplicate retest, confirmation, cell-based, PathHunter beta-arrestin, luminescence; shares compounds with GPR151 ag; GPR151 PathHunter beta-arrestin cells, 90 min; % of EA-reagent control over plate median; activation, % at 11.2 µM; 6,700 tested, under 10 active; AID 1508609, 2020;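 active means mean percent activation across replicates above the confirmation screen cutoff of 4.91%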
GPR119 ag: GPR119 activators in beta-arrestin cells, counter-screen for GPR151 activator project, cell-based, PathHunter beta-arrestin, luminescence, triplicate; 90 min; 0 = compound-well median, 100 = enzyme-acceptor control; actives 0.3% (n = 6,700); shares compounds with GPR151 ag; AID 1508611, 2020; activation, % at 11.2 µM;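 active means mean percent activation in the counterscreen above 29.09%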;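 further: counterscreen on off-target GPR119 to flag nonselective hits from the GPR151 activator screen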
Target sequence (Q8TDV5 whole entry, looked up): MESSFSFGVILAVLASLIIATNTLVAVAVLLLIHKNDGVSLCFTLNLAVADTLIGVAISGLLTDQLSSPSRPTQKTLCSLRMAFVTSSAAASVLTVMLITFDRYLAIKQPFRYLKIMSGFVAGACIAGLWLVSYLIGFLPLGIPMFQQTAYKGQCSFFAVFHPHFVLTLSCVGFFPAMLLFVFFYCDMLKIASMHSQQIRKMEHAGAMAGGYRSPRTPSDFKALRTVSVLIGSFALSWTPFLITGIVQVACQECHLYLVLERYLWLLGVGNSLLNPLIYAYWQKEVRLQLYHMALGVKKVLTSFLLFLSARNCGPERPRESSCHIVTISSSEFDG
Large screens that a line does not name were inactive (follow-up assays come after a bar, where shown); ! = not confirmed by another sample.

COc1cccc(/C=N\NC(=O)c2cc(C(C)(C)C)[nH]n2)c1O	GPR151 ag 5.8, TEAD-YAP block 69 | GPR151 confirm inactive | GPR119 ag inactive
O=C(Nc1nc(-c2c[nH]c3ccccc23)cs1)C1CCCC1	none
COc1ccc(Cl)cc1S(=O)(=O)N1CCCC(C(=O)NCC(N)=O)C1 (stereo not drawn)	GPR151 ag 7.4 | GPR151 confirm inactive | GPR119 ag inactive
O=C(CSc1ccccc1)Nc1nnc(-c2ccccc2Cl)o1	none
CCOc1ccc(S(=O)(=O)Nc2cccc(-c3ccc4nncn4n3)c2)cc1	GPR151 ag 9.8, TEAD-YAP block 39 | GPR151 confirm inactive | GPR119 ag inactive
CC(C(=O)N1CC[C@@H](c2ccccc2)[C@H](O)C1)n1nc2ccccc2n1 (stereo partly drawn)	none
O=[N+]([O-])c1ccc(OCCCn2cncn2)cc1	none
Clc1ccc(Cl)c(OCCCCN2CCNCC2)c1	none
CC(C)(C)c1ccc(OCC(=O)Nc2ccc(OCC(=O)O)cc2)cc1	GPR151 ag 5.2 | GPR151 confirm inactive | GPR119 ag inactive
CCSc1ccccc1C(=O)Nc1cccnc1	none
Cc1c(Cc2ccc3c(c2)OCO3)sc(NC(=O)c2ccc([N+](=O)[O-])o2)c1C#N	none
COc1ccc(O)c(/C=N/NC(=O)c2cc([N+](=O)[O-])cc([N+](=O)[O-])c2)c1	GPR151 ag 7.0 | GPR151 confirm inactive | GPR119 ag inactive
C[C@@H](NCCc1ccc(O)cc1)[C@@H](O)c1ccc(O)cc1	GPR151 ag 6.4! | GPR151 confirm inactive | GPR119 ag inactive
CCOc1ccc2c(c1)/C(=C1/SC(C(C)=O)=C(c3ccccc3)S1)C(=S)C(C)(C)N2	none
O=C(Cn1cnc2ccccc21)NCCCN1CCOCC1	GPR151 ag 5.9 | GPR151 confirm inactive | GPR119 ag inactive
O=C(NCc1nnc(SCC(=O)N2N=C(c3cccs3)CC2c2ccc(F)cc2)n1-c1ccc(Br)cc1)c1ccco1 (stereo not drawn)	none
C#C[C@]1(O)CC[C@H]2[C@@H]3CCc4cc(O)ccc4[C@H]3CC[C@@]21C	none (no result: TEAD-YAP block)
Cc1[nH]c2ccccc2c1CCNC(=O)/C(=C/c1ccccc1)NC(=O)c1ccco1	GPR151 ag 6.0 | GPR151 confirm inactive | GPR119 ag inactive
Cc1cc(C)nc(SCc2cc(=O)c(OC(=O)c3cc(Cl)ccc3[N+](=O)[O-])co2)n1	none
COC(=O)c1cccn2cc(-c3ccc(F)cc3)nc12	GPR151 ag 4.9 | GPR151 confirm inactive | GPR119 ag inactive
CC1=C/C(=N\OS(=O)(=O)c2ccccc2)C(C(C)C)=CC1=O	GPR151 ag 8.5 | GPR151 confirm inactive | GPR119 ag inactive
Cc1ccc(C(C)CCN2CCC3(CCC(CNC(=O)C(C)C)O3)CC2)o1 (stereo not drawn)	GPR151 ag 7.8 | GPR151 confirm inactive | GPR119 ag inactive
CCCC(=O)Nc1nnc(Cc2ccc(Cl)cc2)s1	none
Cn1c(COc2ccccc2)c(C#N)c2ccccc21	none
C=CCC(CC=C)(C(=O)O)c1ccccc1	GPR151 ag 5.8 | GPR151 confirm inactive | GPR119 ag inactive
O=C(O)c1cccc([N+](=O)[O-])c1C(=O)Nc1cccc(Cl)c1Cl	GPR151 ag 7.6 | GPR151 confirm inactive | GPR119 ag inactive
COc1ccc(Cn2nnnc2CN(CCCO)Cc2cc3cc(C)ccc3[nH]c2=O)cc1	GPR151 ag 6.7 | GPR151 confirm inactive | GPR119 ag inactive
CCOC(=O)C(=O)Nc1ncc(Cl)s1	GPR151 ag 5.4 | GPR151 confirm inactive | GPR119 ag inactive
COc1ccc(OC)c(NC(=O)CCNS(=O)(=O)c2ccc3c(c2)oc(=O)n3C)c1	GPR151 ag 5.1 | GPR151 confirm inactive | GPR119 ag inactive
O=C(O)COc1ccc(NC(=O)C(c2ccccc2)c2ccccc2)cc1	GPR151 ag 4.9 | GPR151 confirm inactive | GPR119 ag inactive
CCOC(=O)C1CCCN(C(=O)Cn2cc(NC(=O)Cc3ccccc3OC)cn2)C1 (stereo not drawn)	none
C/C(=N\NC(N)=O)c1ccc([N+](=O)[O-])cc1	none
COc1cccc(CN2CCN(Cc3ccc(F)cc3)C(CCO)C2)c1OC (stereo not drawn)	none
O=C(Cn1ccc([N+](=O)[O-])n1)NCc1cccnc1	GPR151 ag 8.9 | GPR151 confirm inactive | GPR119 ag inactive
CCN1CCN(C(=O)c2cc(S(=O)(=O)N3CCCCC3)c[nH]2)CC1	none
CN1CCN(C2=CC(=[N+]3CCCC3)CC(C)(C)C2)CC1	none
COc1ccccc1NC(=O)c1oc(=O)c2ccccc2c1-c1ccccc1	none
COC1(OC)N=C(N)C2(C#N)C(c3ccc(Cl)cc3)C12C#N (stereo not drawn)	none
CC1CN(C(=O)Cn2c(C(F)(F)F)nc3ccccc32)CC(C)O1 (stereo not drawn)	none
CCOC(=O)c1c(NC(=O)/C=C/c2ccc(C)o2)sc(C)c1C	GPR151 ag 9.8 | GPR151 confirm inactive | GPR119 ag inactive
Cc1cccc(C)c1OCC(=O)N/N=C/c1ccc([N+](=O)[O-])o1	none
CCS(=O)(=O)N1CCN(Cc2ccc(OC)c(OC)c2OC)CC1	none
Cc1cccc(-n2cc(-c3ccccc3)nc2SCC(=O)Nc2ccc(Cl)cc2)c1	GPR151 ag 6.3 | GPR151 confirm inactive | GPR119 ag inactive
CCOC1OC(=O)C(Cl)=C1Nc1cccc(C)c1 (stereo not drawn)	GPR151 ag 5.0 | GPR151 confirm inactive | GPR119 ag inactive
COc1ccccc1C(=O)N/N=C/c1cc([N+](=O)[O-])cc(OC)c1O	none
CN(Cc1ccccc1)C(=O)C1CCN(S(=O)(=O)c2ccc(Cl)cc2)CC1	none
c1cc(CCSc2ccc(C34CC5CC(CC(C5)C3)C4)cc2)ccn1	none
COc1c(Cl)cc(C(=O)NCc2ccc3c(c2)OCO3)cc1Cl	GPR151 ag 5.9 | GPR151 confirm inactive | GPR119 ag inactive
O=C(Cc1cccs1)NC1(c2ccc3c(c2)OCO3)CCCC1	none
CCCC(=O)N1c2ccccc2NC2=C(C(=O)CCC2)C1c1ccc([N+](=O)[O-])cc1 (stereo not drawn)	none
Cc1nc(SCc2cccc(Oc3ccccc3)c2)n[nH]1	GPR151 ag 7.9 | GPR151 confirm inactive | GPR119 ag inactive
NC(=O)/C(=C/c1cccc([N+](=O)[O-])c1)NC(=O)c1ccco1	GPR151 ag 6.8 | GPR151 confirm inactive | GPR119 ag inactive

Screening results (PubChem BioAssay)
